Source: PubChem BioAssay (NCI)
Compounds without any hit were thinned out: in the full panel of roughly 79,000, 15% have a hit. No stated cut-off is given here; in the data, active means growth inhibition above about 70%; inactive means the rest.

How the values were obtained:
[1] = NCI Yeast Anticancer Drug Screen. Data for the rad50 strain (AID 155);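 further: 0% = growth of vehicle-only cultures of the same strain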; settings: S. cerevisiae rad50 strain growth inhibition; at 50.0 µM; stronger effect = higher value
Summary of the method: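 Relative growth inhibition (compound vs vehicle) was measured in yeast with a defined repair-gene alteration.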

[2] = NCI Yeast Anticancer Drug Screen. Data for the mec2-1 strain (AID 157); settings: S. cerevisiae mec2-1 strain, at 50.0 µM, stronger effect = higher value
Summary of the method: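 Using mec2-1 yeast: add compound, measure growth, express inhibition versus vehicle-treated cultures.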

[3] = NCI Yeast Anticancer Drug Screen. Data for the sgs1 mgt1 strain (AID 161);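 further: 0% = growth of cultures given vehicle only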; settings: S. cerevisiae sgs1 mgt1 strain, at 50.0 µM, stronger effect = higher value
Summary of the method: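 Yeast cells carrying a defined DNA-repair defect were exposed to test compounds. Growth inhibition was measured relative to vehicle-treated controls.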

[4] = NCI Yeast Anticancer Drug Screen. Data for the cln2 rad14 strain (AID 165);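 further: 0% = growth equal to vehicle treated cultures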; settings: S. cerevisiae cln2 rad14 strain, at 50.0 µM, stronger effect = higher value
Summary of the method: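 Yeast strain cln2 rad14, bearing defects in cell cycle control and DNA repair, serves as the test system; values reflect growth inhibition compared with vehicle.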

[5] = NCI Yeast Anticancer Drug Screen. Data for the bub3 strain (AID 167); settings: S. cerevisiae bub3 mutant strain, at 50.0 µM, stronger effect = higher value
Summary of the method: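 Screening used yeast with an engineered genetic alteration affecting cell cycle control. Compound-exposed cultures were compared with vehicle cultures, and reduced growth was taken as inhibition.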

[6] = NCI Yeast Anticancer Drug Screen. Data for the mlh1 rad18 strain (AID 175); settings: S. cerevisiae mlh1 rad18 strain growth inhibition; at 50.0 µM; stronger effect = higher value
Summary of the method: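 Steps: expose repair-defective yeast to compound; measure growth; express inhibition against vehicle-treated controls.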

Measured: growth inhibition

NC(=O)CSc1ccccc1
inactive: [1] 8% | [2] 2.1% | [3] 9.8% | [4] 10.1% | [5] -4.5% | [6] -8.6%

CC12CCCC=C1N(C=O)c1ccccc12 (centres undefined)
inactive: [1] -6.1% | [2] 26.3% | [3] 14.7% | [4] 11.6% | [5] -28.1% | [6] 16.8%

COc1ccc2c(c1)C(=O)CC(C(N)=O)C2 (centres undefined)
inactive: [1] 20.6% | [2] 2.85% | [3] -29.9% | [4] 3.6% | [5] -13.7% | [6] -32%

COc1cc(C(=O)Nc2ccc(N3CCCCC3)cc2)cc(OC)c1OC
inactive: [1] 25.1% | [2] 9.2% | [3] 38.4% | [4] -16.2% | [5] 14.6% | [6] 36.3%

O=S(=O)(Nc1ccnn1-c1ccccc1)c1ccc(NC(=S)Nc2ccccc2)cc1
inactive: [1] 34.1% | [2] 38.5% | [3] 46% | [4] 27.7% | [5] 56.4% | [6] 65.5%

CC(=O)Nc1ccc(N=NN(C)c2ccccc2)cc1
inactive: [1] 29.4% | [2] 36% | [3] 47.1% | [4] 5.45% | [5] 19.8% | [6] 44.4%

O=c1[nH]c(=S)[nH]c2ncn(C3OC(CO)C(O)C3O)c12 (centres undefined)
inactive: [1] -13.4% | [2] -3.85% | [3] -8.15% | [4] -9.6% | [5] 5.65% | [6] -0.6%

OC12c3ccccc3C1(N1CCOCC1)CCCCC21OCCCO1 (centres undefined)
inactive: [1] 12.7% | [2] -11.2% | [3] -17.6% | [4] 10.1% | [5] -23.5% | [6] -5.15%

COC(=O)c1cccnc1F
inactive: [1] 3.9% | [2] -15.2% | [3] -14.7% | [4] -1.65% | [5] -30.2% | [6] -2.45%

[N-]=[N+]=Nc1c(Cc2ccccc2)c(Cl)nc2ccccc12
inactive: [1] 40.5% | [2] 57.9% | [3] 62.5% | [4] 53.7% | [5] 65% | [6] 40.8%

[N-]=[N+]=NC[C@H]1OCO[C@H](CN=[N+]=[N-])[C@@H](OCCOCCCl)[C@@H]1OCCOCCCl
inactive: [1] -13.1% | [2] -23.4% | [3] -10.6% | [4] -21.1% | [5] -28.8% | [6] -15.8%

COc1ccccc1C1c2cc3c(cc2OC(C)(OC)C1C)OCO3 (centres undefined)
inactive: [1] -3.4% | [2] -17.2% | [3] 18.1% | [4] -12.7% | [5] -10.2% | [6] 14.1%

Oc1cc(CN2CCOCC2)c(O)c(CN2CCOCC2)c1CN1CCOCC1
inactive: [1] 5.25% | [2] 7.45% | [3] 10.3% | [4] 27.4% | [5] -1.05% | [6] -3.3%

COc1ccc(CCN=C(c2ccccc2)c2ccccc2)cc1OC
inactive: [1] 22.4% | [2] 10.2% | [3] 8.75% | [4] -27.4% | [5] 10.3% | [6] 12.7%

CCc1ccc(N=Nc2c(F)c(F)c(N(C)C)c(F)c2F)cc1
inactive: [1] -2.4% | [2] 7.7% | [3] 6.85% | [4] 4.1% | [5] 1.05% | [6] -1.25%

CC/C(Cl)=N\OC(=O)Nc1ccc(C#N)cc1
inactive: [1] -44.8% | [2] 4.9% | [3] -19.4% | [4] 13.8% | [5] 46.3% | [6] -10.4%

CCCCOC(=O)C(C)O (centres undefined)
inactive: [1] 41.1% | [2] 16.3% | [3] 21.6% | [4] 19.3% | [5] 0.05% | [6] 24.9%

NNC(=O)C(=O)NN
inactive: [1] -24% | [2] -16.4% | [3] -1.85% | [4] -27.7% | [5] -1.75% | [6] -20.6%

CC12OC(=O)CC1C(c1ccccc1)(c1ccccc1)O2 (centres undefined)
inactive: [1] -7% | [2] -8% | [3] 4.1% | [4] -50.2% | [5] 2.75% | [6] -1.85%
